Measurements from PubChem BioAssay (EPA / NIEHS).
“And” between values parts separate entries of the source, which are not always exact repeats. Identical values can stand only once. Records with an inconclusive call do not appear. The source holds several records for some structures; these can differ, active in one and inactive in another. The source made the active and inactive calls. Rule for the calls, unless noted: active = hit-call score of the fitted dose curve at least 0.9, where 1 is the maximum; inactive = score below 0.9.

Key:
[1] = read-out: Interleukin-1 alpha (IL1a), IL1A (gene 3552); assay: BSK_LPS_IL1a: BioMAP Diversity Plus: LPS Assay for Interleukin-1 alpha (IL1a) Biomarker Activity (AID 2283080); conditions: primary human HUVEC with PBMC; actives raise or lower the signal
In short: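 Human umbilical vein endothelial cells co-cultured with PBMC and stimulated with LPS; IL-1a measured by ELISA 24 h after dosing. Bidirectional fitting against DMSO; cytotoxicity checked by SRB staining in parallel cultures.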

[2] = read-out: Monocyte Chemoattractant Protein-1 (MCP1), CCL2 (gene 6347); assay: BSK_LPS_MCP1: BioMAP Diversity Plus: LPS Assay for Monocyte Chemoattractant Protein-1 (MCP1) Biomarker Activity (AID 2283081); conditions: primary human HUVEC with PBMC; actives raise or lower the signal;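 for AC50: secreted MCP-1 protein quantified by ELISA in culture supernatant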
In short: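 Human umbilical vein endothelial cells co-cultured with PBMC, LPS-stimulated; secreted MCP-1 measured by ELISA 24 h after compound addition. Bidirectional curve fitting against DMSO baseline; SRB total-protein staining in parallel cultures for cytotoxicity.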

[3] = BSK_LPS_PGE2: BioMAP Diversity Plus: LPS Assay for Prostaglandin E2 (PGE2) Biomarker Activity (AID 2283082); conditions: primary human HUVEC with PBMC; actives raise or lower the signal;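 for AC50: secreted prostaglandin E2 measured by ELISA in LPS-stimulated co-culture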
In short: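 PGE2 release measured by ELISA in an LPS-activated co-culture of human umbilical vein endothelial cells and peripheral blood mononuclear cells, read at 24 h post-dosing. DMSO served as baseline for bidirectional curve fitting.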

[4] = read-out: Macrophage colony-stimulating factor (MCSF), CSF1 (gene 1435); assay: BSK_LPS_MCSF: BioMAP Diversity Plus: LPS Assay for Macrophage colony-stimulating factor (MCSF) Biomarker Activity (AID 2283083); conditions: primary human HUVEC with PBMC; actives raise or lower the signal
In short: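 HUVEC–PBMC co-culture, M-CSF measured by ELISA 24 h after chemical dosing. Fitted in both directions relative to DMSO as negative control; overt cytotoxicity assessed by SRB total-protein staining in parallel cultures.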

[5] = read-out: Tissue Factor, F3 (gene 2152); assay: BSK_LPS_TissueFactor: BioMAP Diversity Plus: LPS Assay for Tissue Factor Biomarker Activity (AID 2283084); conditions: primary human HUVEC with PBMC; actives raise or lower the signal
In short: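 Human umbilical vein endothelial cells co-cultured with PBMC were dosed with compound. Cell-surface CD142 was measured by ELISA 24 h later. Activity was fitted bidirectionally against DMSO, with SRB total-protein staining in parallel cultures for cytotoxicity.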

[6] = read-out: Tumor necrosis factor (Homo sapiens) (UniProt P01375); assay: BSK_LPS_TNFa: BioMAP Diversity Plus: LPS Assay for Tumour Necrosis Factor alpha (TNFa) Biomarker Activity (AID 2283085); conditions: primary human HUVEC with PBMC; actives raise or lower the signal;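 for AC50: TNFa protein level quantified by ELISA in the co-culture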
In short: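 TNFa was quantified by ELISA in LPS-activated co-cultures of human endothelial cells and PBMC, 24 h post-dosing. Both increases and decreases versus DMSO were fitted.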

[7] = read-out: Vascular cell adhesion molecule 1 (VCAM1), VCAM1 (gene 7412); assay: BSK_LPS_VCAM1: BioMAP Diversity Plus: LPS Assay for Vascular cell adhesion molecule 1 (VCAM1) Biomarker Activity (AID 2283086); conditions: primary human HUVEC with PBMC; actives raise or lower the signal
In short: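 VCAM-1 quantified by ELISA in an LPS-activated co-culture of human endothelial cells and peripheral blood mononuclear cells, read 24 h post-treatment. Fitted in both directions versus DMSO; parallel SRB staining flags overt cytotoxicity.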

CD40, CD40 (gene 958) = assay: BSK_SAg_CD40: BioMAP Diversity Plus: SAg Assay for CD40 Biomarker Activity (AID 2283088); conditions: primary human HUVEC with PBMC; actives raise or lower the signal
In short: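 HUVEC plus PBMC co-culture, superantigen-activated, with CD40 read by ELISA 24 h after dosing. Curves fitted in both directions against DMSO. Overt cytotoxicity checked by parallel SRB total-protein staining.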

CD69, CD69 (gene 969) = assay: BSK_SAg_CD69: BioMAP Diversity Plus: SAg Assay for CD69 Biomarker Activity (AID 2283089); conditions: primary human HUVEC with PBMC; actives raise or lower the signal;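 for AC50: cell surface CD69 protein quantified by ELISA with fluorescence detection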
In short: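 Endothelial/PBMC co-culture; chemical added; 24 h incubation; CD69 ELISA with fluorescence detection; bidirectional fit vs DMSO.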

[8] = read-out: Monocyte Chemoattractant Protein-1 (MCP1), CCL2 (gene 6347); assay: BSK_SAg_MCP1: BioMAP Diversity Plus: SAg Assay for Monocyte Chemoattractant Protein-1 (MCP1) Biomarker Activity (AID 2283090); conditions: primary human HUVEC with PBMC; actives raise or lower the signal
In short: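 Values derive from bidirectional fitting of ELISA-measured MCP1 against DMSO controls. Readings were taken 24 h after dosing human vascular endothelial cells co-cultured with peripheral blood mononuclear cells under superantigen stimulation.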

[9] = read-out: E-selectin (Homo sapiens) (UniProt P16581); assay: BSK_SAg_Eselectin: BioMAP Diversity Plus: SAg Assay for Eselectin Biomarker Activity (AID 2283091); conditions: primary human HUVEC with PBMC; actives raise or lower the signal
In short: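 Human umbilical vein endothelial cells co-cultured with peripheral blood mononuclear cells, SAg system. E-selectin is measured by ELISA 24 h after dosing and fitted bidirectionally against DMSO. Cytotoxicity is checked by SRB staining of parallel cultures.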

[10] = read-out: Monokine induced gamma interferon (MIG), CXCL9 (gene 4283); assay: BSK_SAg_MIG: BioMAP Diversity Plus: SAg Assay for Monokine induced gamma interferon (MIG) Biomarker Activity (AID 2283092); conditions: primary human HUVEC with PBMC; actives raise or lower the signal
In short: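 Measures CXCL9 protein by ELISA in a human vascular primary-cell co-culture (umbilical vein endothelium with PBMC) 24 h after chemical addition. Activity is scored up or down from the DMSO control.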

[11] = BSK_SAg_PBMCCytotoxicity: PBMC Cytotoxicity Assessment in the BioMAP Diversity Plus: SAg Assay (AID 2283093); conditions: primary human HUVEC with PBMC;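 note: PBMC viability measured as Alamar Blue reduction fluorescence at 546/580 nm; fitted both ways against DMSO so a hit may be loss or gain of signal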;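 for AC50: PBMC superantigen activated with SEB plus TSST-1 one hour after compound addition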
In short: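 Alamar Blue reduction (6 h, ex/em 546/580 nm) read after 90 h culture of PBMC pre-dosed 1 h then stimulated with SEB plus TSST-1, 20 ng/mL each. Gain or loss of signal fitted relative to DMSO.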

[12] = read-out: Interleukin-8 (IL8), CXCL8 (gene 3576); assay: BSK_SAg_IL8: BioMAP Diversity Plus: SAg Assay for Interleukin-8 (IL8) Biomarker Activity (AID 2283094); conditions: primary human HUVEC with PBMC; actives raise or lower the signal
In short: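 ELISA readout of IL-8 from a superantigen-activated endothelial/PBMC primary human co-culture, taken 24 h post-dosing and fitted in both directions against DMSO; parallel SRB total-protein staining flags overt cytotoxicity.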

[13] = BSK_SAg_Proliferation: Cell Proliferation Assessment in the BioMAP Diversity Plus: SAg Assay (AID 2283095); conditions: primary human HUVEC with PBMC;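 note: relative cell number as total protein by SRB absorbance in sub-confluent culture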
In short: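 Relative cell number in the endothelial cell/PBMC co-culture was quantified at 96 h by SRB staining (0.1% SRB, 10% TCA fixation, read at 560 nm). Curves were fitted in both directions relative to DMSO baseline.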

[14] = BSK_SAg_SRB: Viability Assessment in the BioMAP Diversity Plus: SAg Assay (AID 2283096); conditions: primary human HUVEC with PBMC;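 note: cells read one day after compound addition; hits may be either gain or loss of signal compared with DMSO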
In short: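 SRB absorbance at 560 nm served as the viability read-out. Cells (HUVEC plus peripheral blood mononuclear cells) were TCA-fixed and stained 24 h post-dosing; activity fitted in both directions against DMSO controls.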

[15] = molecular target: Cytochrome P450 3A4 (Homo sapiens) (UniProt P08684); assay: NVS_ADME_hCYP3A4: NovaScreen (NVS) CYP450-related Enzyme Activity (ADME) Assay for human CYP3A4 (AID 2283110; active = hit-call score of the fitted dose curve at least 0.9, where 1 is the maximum)
Cytochrome P450 3A4 (Homo sapiens), sequence (P08684 whole entry, looked up): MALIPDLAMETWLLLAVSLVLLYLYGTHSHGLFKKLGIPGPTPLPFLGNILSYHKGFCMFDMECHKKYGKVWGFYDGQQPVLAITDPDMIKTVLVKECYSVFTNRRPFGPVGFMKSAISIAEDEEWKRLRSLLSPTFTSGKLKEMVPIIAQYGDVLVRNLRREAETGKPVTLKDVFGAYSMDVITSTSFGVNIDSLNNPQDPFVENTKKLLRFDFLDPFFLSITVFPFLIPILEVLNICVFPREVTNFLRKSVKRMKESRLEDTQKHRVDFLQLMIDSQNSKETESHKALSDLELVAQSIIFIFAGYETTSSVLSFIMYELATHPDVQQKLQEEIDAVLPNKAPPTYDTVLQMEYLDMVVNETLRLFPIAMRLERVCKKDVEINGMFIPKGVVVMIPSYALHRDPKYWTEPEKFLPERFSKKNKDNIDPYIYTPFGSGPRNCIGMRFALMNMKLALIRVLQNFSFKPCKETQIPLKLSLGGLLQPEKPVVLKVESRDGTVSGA
In short: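 Compounds screened in duplicate at 10 uM, with follow-up concentration-response for actives, against insect-cell-expressed recombinant enzyme. Activity read by fluorescence 0.33 h after dosing; loss of signal versus acetonitrile control indicates inhibition.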

CD38, CD38 (gene 952) = assay: BSK_SAg_CD38: BioMAP Diversity Plus: SAg Assay for CD38 Biomarker Activity (AID 2283087); conditions: primary human HUVEC with PBMC; actives raise or lower the signal
In short: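 CD38 quantified by ELISA (fluorescence) in a superantigen-activated endothelial cell–PBMC co-culture at 24 h post-dose. Activity fitted in both directions relative to DMSO; parallel SRB and Alamar Blue cytotoxicity read-outs.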

Measured: AC50

E-selectin (Homo sapiens), sequence (P16581 whole entry, looked up): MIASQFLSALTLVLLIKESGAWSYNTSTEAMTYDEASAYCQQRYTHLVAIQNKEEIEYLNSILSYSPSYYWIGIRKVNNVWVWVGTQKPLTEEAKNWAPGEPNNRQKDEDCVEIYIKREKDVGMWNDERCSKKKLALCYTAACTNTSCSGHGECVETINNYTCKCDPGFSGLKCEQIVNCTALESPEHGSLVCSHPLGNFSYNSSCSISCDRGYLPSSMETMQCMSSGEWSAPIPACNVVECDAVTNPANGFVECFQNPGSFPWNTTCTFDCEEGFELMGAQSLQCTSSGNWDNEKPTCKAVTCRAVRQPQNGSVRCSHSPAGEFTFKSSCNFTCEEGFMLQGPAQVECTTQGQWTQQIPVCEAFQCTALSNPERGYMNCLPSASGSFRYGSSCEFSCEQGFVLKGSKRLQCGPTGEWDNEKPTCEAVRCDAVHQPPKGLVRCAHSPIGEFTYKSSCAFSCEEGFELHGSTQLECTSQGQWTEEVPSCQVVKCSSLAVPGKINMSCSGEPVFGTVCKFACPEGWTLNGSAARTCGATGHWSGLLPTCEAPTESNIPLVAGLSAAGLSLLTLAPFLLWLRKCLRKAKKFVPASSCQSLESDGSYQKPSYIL
Tumor necrosis factor (Homo sapiens), sequence (P01375 whole entry, looked up): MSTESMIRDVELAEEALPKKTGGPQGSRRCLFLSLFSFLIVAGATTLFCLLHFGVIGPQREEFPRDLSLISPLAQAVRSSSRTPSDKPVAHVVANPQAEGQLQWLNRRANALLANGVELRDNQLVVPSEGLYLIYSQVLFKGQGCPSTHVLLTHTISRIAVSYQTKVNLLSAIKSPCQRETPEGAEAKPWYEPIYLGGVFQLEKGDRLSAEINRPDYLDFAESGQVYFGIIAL

CCN(CC)c1ccc2c(C)cc(=O)oc2c1
active: [3] 6.52 µM
inactive: [1] | [2] | [4] | [5] | [6] | [7] | CD40, CD40 (gene 958) | CD69, CD69 (gene 969) | [8] | [9] | [10] | [11] | [12] | [13] | [14] | [15]

O=S(=O)(OCC(F)F)C(F)(F)F
inactive: [1] | [2] | [3] | [4] | [5] | [6] | [7] | CD40, CD40 (gene 958) | CD69, CD69 (gene 969) | [8] | [9] | [10] | [11] | [12] | [13] | [14]

C=CC(F)(F)C(F)(F)C(F)(F)C(F)(F)C(F)(F)C(F)(F)C(F)(F)C(F)(F)F
inactive: [1] | [2] | [3] | [4] | [5] | [6] | [7] | CD38, CD38 (gene 952) | CD40, CD40 (gene 958) | CD69, CD69 (gene 969) | [8] | [9] | [10] | [11] | [12] | [13] | [14]

C#C[C@]1(O)CC[C@H]2[C@@H]3CCc4cc(OC)ccc4[C@H]3CC[C@@]21C
inactive: [3] | [4] | [5] | [7] | CD40, CD40 (gene 958) | [8] | [9] | [10] | [12] | [14]
active: [1] 31.1 µM | [2] 18.5 nM | [6] 34.6 µM | CD38, CD38 (gene 952) 27.1 µM | CD69, CD69 (gene 969) 15.2 µM | [13] 30.4 µM

NC(=O)C(F)(F)C(F)(F)C(F)(F)C(F)(F)F
inactive: [1] | [2] | [3] | [4] | [5] | [6] | [7] | CD38, CD38 (gene 952) | CD40, CD40 (gene 958) | CD69, CD69 (gene 969) | [8] | [9] | [10] | [11] | [12] | [13] | [14]
active: [13] 30 µM

O=P(O)(O)OCCC(F)(F)C(F)(F)C(F)(F)C(F)(F)C(F)(F)C(F)(F)F
inactive: [1] | [2] | [3] | [4] | [5] | [6] | CD38, CD38 (gene 952) | CD40, CD40 (gene 958) | CD69, CD69 (gene 969) | [8] | [9] | [10] | [12] | [13] | [14]

CCO[Si](CCC(F)(F)C(F)(F)C(F)(F)C(F)(F)C(F)(F)C(F)(F)F)(OCC)OCC
inactive: [1] | [2] | [3] | [4] | [5] | [6] | CD40, CD40 (gene 958) | CD69, CD69 (gene 969) | [8] | [9] | [10] | [12] | [13] | [14]

C=CC/C=C/C/C=C/C/C=C/C
active: [6] 0.628 µM
inactive: [1] | [2] | [3] | [4] | [5] | CD40, CD40 (gene 958) | CD69, CD69 (gene 969) | [8] | [9] | [10] | [12] | [13] | [14]

FC(F)(F)C(F)(F)C(F)(F)C(F)(F)C(F)(F)CCI
active: [13] 44 µM
inactive: [1] | [2] | [3] | [4] | [5] | [6] | [7] | CD40, CD40 (gene 958) | CD69, CD69 (gene 969) | [8] | [9] | [10] | [12] | [13] | [14]

O=S(=O)(O)C(F)(F)C(F)(F)C(F)(F)C(F)(F)C(F)(F)C(F)(F)C(F)(F)F
inactive: [1] | [2] | [3] | [4] | [5] | [6] | CD38, CD38 (gene 952) | CD40, CD40 (gene 958) | CD69, CD69 (gene 969) | [8] | [9] | [10] | [12] | [13] | [14]

FC(F)(F)C(F)(F)C(F)(F)C(F)(F)C(F)(F)C(F)(F)C(F)(F)C(F)(F)CCS
inactive: [1] | [2] | [3] | [4] | [5] | [6] | CD40, CD40 (gene 958) | CD69, CD69 (gene 969) | [8] | [9] | [10] | [12] | [13] | [14]
active: [5] 1.02 µM

CS(C)(=O)=O
inactive: [1] | [2] | [3] | [4] | [5] | [6] | [7] | CD40, CD40 (gene 958) | CD69, CD69 (gene 969) | [8] | [9] | [10] | [12] | [13] | [14]

C=CC(=O)OCC(F)(F)C(F)(F)C(F)(F)C(F)(F)COC(=O)C=C
active: [1] 20.2 µM and 21.2 µM | [2] 17.3 µM and 19.4 µM | [3] 8.08 µM | [4] 21.4 µM and 21.3 µM | [5] 36.4 µM and 34.8 µM | [6] 18.3 µM and 18.1 µM | CD38, CD38 (gene 952) 17.6 µM and 20.6 µM | CD40, CD40 (gene 958) 13.1 µM and 15.1 µM | CD69, CD69 (gene 969) 14.5 µM and 17.3 µM | [8] 27.9 µM and 25.1 µM | [9] 15.5 µM and 15.3 µM | [10] 20.6 µM and 20.9 µM | [11] 28.9 µM and 30 µM | [12] 16.8 µM and 25 µM | [13] 8.2 µM and 8.47 µM | [14] 44.6 µM and 46.9 µM
inactive: [3]
